Inconclusive results are not listed. Values without a mark were called inactive. Activity calls are given as the source filed them. Calls come from the whole dose curve; as a rule, active = well fitted cell-killing curve with a large enough effect; inconclusive = small, poorly fitted or top-dose-only effect; inactive = flat fitted curve, though single readings scatter.
Test: Cell Viability - LYMP2-025 (AID 976);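 note: cells exposed to compound for 24 h at 37 °C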;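 for activity change, negative = cytotoxicity: plate controls were DMSO only for no effect and tetraoctylammonium bromide control for full effect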
Details: LYMP2-025 lymphoblastoid cell viability; series mostly up to 92.2 µM; activity change, negative = cytotoxicity: at the top concentration
Description: NIH Chemical Genomics Center [NCGC]
NIH Molecular Libraries Screening Centers Network [MLSCN]
National Institutes of Environmental Health Sciences [NIEHS]
National Toxicology Program [NTP]
We have developed a 1536-well cell-based assay for quantitative high throughput screening (qHTS) against a number of cell lines to determine in vitro cytotoxicity of small molecules. This particular assay uses a human lymphoblastoid cell line (LYMP2-025) purchased from Coriell Institute for Medical Research.
NCGC Assay Protocol Summary:
The CellTiter-Glo luminescent cell viability assay (Promega) is a homogeneous method to measure the number of viable cells in culture. The end point readout of this assay is based on quantitation of intracellular ATP, an indicator of metabolic activity, using the luciferase reaction. Luciferase catalyzes the oxidation of beetle Luciferin to oxyluciferin and light in the presence of ATP. The luminescent signal is proportional to amount of ATP present.
Using the CellTiter-Glo luminescent cell viability assay, the amount of cellular ATP was measured in the lymphoblastoid cell line with complete culture medium following compound treatment for 24 hours. The assay was performed in opaque white Kalypsys 1536-well plates. In the screen, tetraoctylammonium bromide was used as positive control. Library compounds were measured for their ability to cause acute toxicity in the cell line, as reflected by a decrease in intracellular ATP levels, in a concentration-dependent manner. […] AC50 values were determined from concentration-response data modeled with the standard Hill equation.
qHTS protocol for CellTiter Glo lymphoblastoid cellular assay
[Step] [Parameter] [Value] [Description]
1. Reagent; 5 uL; 2500 lymphoblastoid cells/well
2. Time; 5 hr; 37 C incubation
4. Controls; 23 nL; Tetraoctylammonium bromide 6.4pM to 92 uM
5. Time; 24 hr; 37 C incubation
6. Reagent; 5 uL; CellTiter Glo reagent
7. Time; 30 min; Room Temperature
8. Detection; Luminescence; Viewlux plate reader
Keywords: cell viability, cytotoxicity, lymphoblastoid cell line, luminescence, NTPHTS, NTPHTS_NCGC, NIEHS, DSSTox, MLSMR, MLSCN, NIH Roadmap, qHTS, NCGC
Potency is the fitted concentration of half-maximal effect.

SMILES	activity change, negative = cytotoxicity	Potency
Cc1ccc(O)cc1	-5.85%	
O=C(NO)c1ccccc1	-9.19%	
c1ccc2occc2c1	-2.28%	
Nc1cccc2c(N)cccc12	-9.44%	
COc1cc(C=O)ccc1O	-15.1%	
CC(C)(c1ccc(O)cc1)c1ccc(O)cc1		inactive
O=C(Oc1ccccc1)c1ccccc1O	-13.2%	
CCCCC(CC)COC(=O)c1ccccc1C(=O)O (centres undefined)	-6.45%	
Cc1cc(C(C)(C)C)c(O)c(C(C)(C)C)c1	-4.08%	
CC(=O)OC/C=C(C)/C=C/C=C(C)/C=C/C1=C(C)CCCC1(C)C	-33.1%	
CC(C)C(C)(C)C(C)(C)C(C)(C)S	-12.5%	
Oc1ccccc1	-0.582%	
C1=CC2C3C=CC(C3)C2C1 (centres undefined)	-6.47%	
Nc1c2ccccc2nc2ccccc12		12.6 µM (active)
Brc1ccccc1-c1ccccc1	-7.38%	
OCc1c[nH]c2ccccc12	-5.23%	
CCCCCCCCCCCCCCCC[n+]1ccccc1		39.8 µM (active)
O=C(c1ccccc1)c1ccccc1	-8.63%	
CCCC(=O)c1cc(O)c(O)cc1O	-14.1%	

— PubChem BioAssay (NCATS)
